Test in all cases: yeast three-hybrid, YBZ-1, SC-Leu-His + 0.5 mM 3-AT, 4 days
Common to all, as to details: tags: N-Gal4 AD-HA kept; label: inside an RPR1-promoter hybrid RNA with tandem MS2 sites; ssRNA

One assay has as its target PUM1 PUF domain R4-ANL (Homo sapiens, UniProt Q14671 828-1176, N971A;H972N;Q975L). In a few lines:
(§1)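 The interaction score is the logarithmic change in variant frequency from input to selection. It uses log2, with a pseudocount of 1 for absent variants, and frequencies came from PCR-amplified, Illumina-sequenced repeat regions. The libraries were Pumilio-1 PUF domains randomized at the three base-contacting residues per repeat, co-expressed with matching RNA elements in strain YBZ-1 (LexA–MS2 coat fusion, HIS3 reporter). Plating lasted four days on SC-Leu (input) or SC-Leu-His + 0.5 mM 3-AT (selection).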

In a further assay the target is PUM1 PUF domain R4-SPR (Homo sapiens, UniProt Q14671 828-1176, N971S;H972P;Q975R). In a few lines:
as §1

Another assay has as its target PUM1 PUF domain R4-AQY (Homo sapiens, UniProt Q14671 828-1176, N971A;H972Q;Q975Y). The essentials: as §1
Another assay concerns the target PUM1 PUF domain R4-AYP (Homo sapiens, UniProt Q14671 828-1176, N971A;H972Y;Q975P). The essentials: as §1
A further assay concerns the target PUM1 PUF domain R7-LST (Homo sapiens, UniProt Q14671 828-1176, S1079L;N1080S;E1083T). In a few lines: as §1
The next assay has as its target PUM1 PUF domain R5-CGR (Homo sapiens, UniProt Q14671 828-1176, R1008G;Q1011R). The essentials:
as §1

A further assay has as its target PUM1 PUF domain R5-NPR (Homo sapiens, UniProt Q14671 828-1176, C1007N;R1008P;Q1011R). The essentials:
as §1

In a further assay the target is PUM1 PUF domain R8-FFK (Homo sapiens, UniProt Q14671 828-1176, N1122F;Y1123F;Q1126K). In a few lines:
as §1

Experimental findings from article PMC8384837, “Expanding the binding specificity for RNA recognition by a PUF domain” are described below.

Sequence of PUM1 PUF domain R5-CGR (Q14671 828-1176 R1008G/Q1011R): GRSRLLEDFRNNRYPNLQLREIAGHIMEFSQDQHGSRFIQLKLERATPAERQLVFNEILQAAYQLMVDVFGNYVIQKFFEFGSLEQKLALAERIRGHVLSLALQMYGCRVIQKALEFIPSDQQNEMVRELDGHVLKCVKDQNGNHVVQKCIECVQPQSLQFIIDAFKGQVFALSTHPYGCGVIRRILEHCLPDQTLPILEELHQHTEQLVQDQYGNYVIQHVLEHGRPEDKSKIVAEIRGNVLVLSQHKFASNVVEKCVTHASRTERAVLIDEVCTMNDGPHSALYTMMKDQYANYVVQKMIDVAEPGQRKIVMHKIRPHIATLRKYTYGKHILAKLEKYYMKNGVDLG
Sequence of PUM1 PUF domain R8-FFK (Q14671 828-1176 N1122F/Y1123F/Q1126K): as the sequence (Q14671 828-1176 R1008G/Q1011R) above, with G181R, R184Q, N295F, Y296F, Q299K counted along it
Sequence of PUM1 PUF domain R7-LST (Q14671 828-1176 S1079L/N1080S/E1083T): as the sequence (Q14671 828-1176 R1008G/Q1011R) above, with G181R, R184Q, S252L, N253S, E256T counted along it

For the sequence “GGCUAGAACUAGUGGAUCCCCCGGCGCCCGGCGGCUCGAGCCCGGGUAAGUGUAUAUAGUCUGCAUGCCGCCGGGCGCCAUGCCUGCAGGUCGACUCUAGAAAACAUG”, the binding signal was 2.71 log2 enrichment (interaction score) with PUM1 PUF domain R4-ANL and 3.12 log2 enrichment (interaction score) in the assay with PUM1 PUF domain R4-SPR.

As for “GGCUAGAACUAGUGGAUCCCCCGGCGCCCGGCGGCUCGAGCCCGGGUAAGUGUACAUAGUCUGCAUGCCGCCGGGCGCCAUGCCUGCAGGUCGACUCUAGAAAACAUG”, the binding signal is 1.38 log2 enrichment (interaction score) with PUM1 PUF domain R4-ANL and 2.73 log2 enrichment (interaction score) in the assay with PUM1 PUF domain R4-SPR. As for “GGCUAGAACUAGUGGAUCCCCCGGCGCCCGGCGGCUCGAGCCCGGGUAAGUGUAAAUAGUCUGCAUGCCGCCGGGCGCCAUGCCUGCAGGUCGACUCUAGAAAACAUG”, the values for the binding signal with PUM1 PUF domain R4-AQY and with PUM1 PUF domain R4-AYP were 3.35 log2 enrichment (interaction score) and 7.85 log2 enrichment (interaction score), respectively.

For the sequence “GGCUAGAACUAGUGGAUCCCCCGGCGCCCGGCGGCUCGAGCCCGGGUAAGUUUAAAUAGUCUGCAUGCCGCCGGGCGCCAUGCCUGCAGGUCGACUCUAGAAAACAUG”, the binding signal in the assay with PUM1 PUF domain R7-LST is 3.64 log2 enrichment (interaction score). “GGCUAGAACUAGUGGAUCCCCCGGCGCCCGGCGGCUCGAGCCCGGGUAAGUGUCAAUAGUCUGCAUGCCGCCGGGCGCCAUGCCUGCAGGUCGACUCUAGAAAACAUG”: the binding signal was 4.13 log2 enrichment (interaction score) in the assay with PUM1 PUF domain R5-CGR and 4.07 log2 enrichment (interaction score) with PUM1 PUF domain R5-NPR. Consider “GGCUAGAACUAGUGGAUCCCCCGGCGCCCGGCGGCUCGAGCCCGGGUAAGCGUAAAUAGUCUGCAUGCCGCCGGGCGCCAUGCCUGCAGGUCGACUCUAGAAAACAUG”, for which the binding signal with PUM1 PUF domain R8-FFK is 3.27 log2 enrichment (interaction score).

Regarding “GGCUAGAACUAGUGGAUCCCCCGGCGCCCGGCGGCUCGAGCCCGGGUAAGUGUUAAUAGUCUGCAUGCCGCCGGGCGCCAUGCCUGCAGGUCGACUCUAGAAAACAUG”, the binding signal with PUM1 PUF domain R5-NPR is 4.1 log2 enrichment (interaction score).
